Results on 10 compounds are retold here after PubChem BioAssay (NCATS).

Results filed as inconclusive are left out. The source made the active and inactive calls. The call rests on the fitted dose curve; in most records, active means well fitted inhibition curve with a large enough effect; inconclusive means small, poorly fitted or top-dose-only effect; inactive means flat fitted curve, though single readings scatter. Where a SMILES comes first, the peptide text is derived from it. Bridges are numbered along the chain shown (N, C = ends). [ ]: non-standard residue; d: D form. The star is where a group is joined. X2 = CC[C@H](C)CCCCC(=O)*; Dab = NCC[C@H](N)C(=O)O
On the % scale 0 is the no-effect control and ±100 the full control effect; potency means the concentration at half of the fitted maximal effect.

Voltage-gated inwardly rectifying potassium channel KCNH2 (Homo sapiens), sequence (Q12809 whole entry, looked up): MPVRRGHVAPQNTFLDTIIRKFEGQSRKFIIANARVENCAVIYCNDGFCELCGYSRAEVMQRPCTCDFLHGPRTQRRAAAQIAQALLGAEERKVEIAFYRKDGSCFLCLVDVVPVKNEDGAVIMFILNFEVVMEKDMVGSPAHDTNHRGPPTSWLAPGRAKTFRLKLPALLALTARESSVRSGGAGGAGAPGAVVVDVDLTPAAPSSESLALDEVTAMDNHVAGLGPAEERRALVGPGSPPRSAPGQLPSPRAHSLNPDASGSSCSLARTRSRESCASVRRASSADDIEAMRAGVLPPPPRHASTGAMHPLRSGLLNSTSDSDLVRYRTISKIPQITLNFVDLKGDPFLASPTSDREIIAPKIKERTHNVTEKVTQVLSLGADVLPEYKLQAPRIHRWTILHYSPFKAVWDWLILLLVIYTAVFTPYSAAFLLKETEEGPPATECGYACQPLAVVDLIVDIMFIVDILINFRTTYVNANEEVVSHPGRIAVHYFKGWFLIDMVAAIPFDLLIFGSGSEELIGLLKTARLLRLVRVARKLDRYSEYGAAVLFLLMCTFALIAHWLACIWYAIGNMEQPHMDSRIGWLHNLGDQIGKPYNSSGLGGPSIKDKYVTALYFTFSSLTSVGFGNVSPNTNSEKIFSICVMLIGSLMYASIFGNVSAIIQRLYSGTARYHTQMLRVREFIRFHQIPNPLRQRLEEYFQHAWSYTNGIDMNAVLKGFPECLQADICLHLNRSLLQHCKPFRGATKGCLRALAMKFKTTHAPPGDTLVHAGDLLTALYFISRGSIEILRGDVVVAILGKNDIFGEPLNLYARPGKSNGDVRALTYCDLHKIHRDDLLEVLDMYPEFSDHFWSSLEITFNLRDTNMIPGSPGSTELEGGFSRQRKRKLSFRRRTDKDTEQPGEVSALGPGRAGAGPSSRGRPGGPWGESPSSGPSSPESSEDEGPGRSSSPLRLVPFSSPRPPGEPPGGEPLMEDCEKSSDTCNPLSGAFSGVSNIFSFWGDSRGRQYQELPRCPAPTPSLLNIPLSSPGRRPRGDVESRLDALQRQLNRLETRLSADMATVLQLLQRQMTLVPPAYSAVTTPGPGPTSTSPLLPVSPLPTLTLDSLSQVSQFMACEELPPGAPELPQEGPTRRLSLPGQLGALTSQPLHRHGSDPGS

This assay concerns the target Voltage-gated inwardly rectifying potassium channel KCNH2 (Homo sapiens) (UniProt Q12809). In words: qHTS Assay for Small Molecule Inhibitors of the Human hERG Channel Activity (AID 588834).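 Further: lower thallium flux fluorescence means stronger hERG block; nearly all actives have a fitted effect of over 50% in size.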 On activity change, negative = inhibition: top concentration of the series differs between compounds. The conditions noted are these: U2OS BacMam hERG, FluxOR thallium flux fluorescence; series mostly up to 46.1 µM; activity change, negative = inhibition: at the top concentration. Summed up: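 Homogeneous FluxOR thallium flux assay using hERG-expressing U2OS cells (BacMam). Compound treatment about 10 minutes preceded stimulation; reduced fluorescence taken as channel block.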
As to `CCC(=O)c1ccc2c(c1)N(CCCN1CCN(CCO)CC1)c1ccccc1S2`, the Potency was 5.01 µM (active). `CN1c2c(nc(N)[nH]c2=O)NCC1CNc1ccc(C(=O)NC(CCC(=O)O)C(=O)O)cc1` (stereo not given): the “activity change, negative = inhibition” value is 10.3% (inactive). The same measure, in the same setting: the same measure for `C=CC[C@@H]1/C=C(\C)C[C@H](C)C[C@H](OC)[C@H]2O[C@@](O)(C(=O)C(=O)N3CCCC[C@H]3C(=O)O[C@H](/C(C)=C/[C@@H]3CC[C@@H](O)[C@H](OC)C3)[C@H](C)[C@@H](O)CC1=O)[C@H](C)C[C@@H]2OC`: 11.1% (inactive); for `Cn1c(=O)c2c(ncn2CCOC(=O)C(C)(C)Oc2ccc(Cl)cc2)n(C)c1=O`: 2.44% (inactive). On to `CCCCC(O)c1ccccc1` (stereo not given), for which the “activity change, negative = inhibition” value was -10.1% (inactive). `CC[C@H](C)CCCCC(=O)N[C@@H](CCN)C(=O)N[C@H](C(=O)N[C@@H](CCN)C(=O)N[C@H]1CCNC(=O)[C@@H]([C@H](C)O)NC(=O)[C@H](CCN)NC(=O)[C@H](CCN)NC(=O)[C@H](CC(C)C)NC(=O)[C@@H](CC(C)C)NC(=O)[C@H](CCN)NC1=O)[C@@H](C)O` (X2-[Dab]T[Dab][Dab][Dab][dL]L[Dab][Dab][dT]; lactam 4-C): the “activity change, negative = inhibition” value was 1.35% [at 20.6 µM] (inactive). For the compound `O=P(O)(O)OC[C@H](O)CO`, the “activity change, negative = inhibition” value was -1.2% (inactive). As to `OC[C@@H](O)C(O)[C@H](O)CO`, the “activity change, negative = inhibition” value was -11.7% (inactive).

Turning to `C=CC1=C(C(=O)O)N2C(=O)[C@@H](NC(=O)/C(=N/OCC(=O)O)c3csc(N)n3)[C@H]2SC1` (stereo in doubt), the “activity change, negative = inhibition” value is 1.33% [at 20.6 µM] (inactive). Consider `CCCCCCCCCCCCCCCC(=O)OC[C@H](COP(=O)([O-])OCC[N+](C)(C)C)OC(=O)CCCCCCCCCCCCCCC`, for which the “activity change, negative = inhibition” value was 0.775% (inactive).
